DRD3 agonist – activates the human D3 dopamine receptor; P35462; max activation, %; AID 652048; 0.58% of 410,000 active; D3R DiscoveRx beta-arrestin cells, luminescence, 90 min; in the data active = max activation above about 30%
Target sequence (P35462 whole entry, looked up): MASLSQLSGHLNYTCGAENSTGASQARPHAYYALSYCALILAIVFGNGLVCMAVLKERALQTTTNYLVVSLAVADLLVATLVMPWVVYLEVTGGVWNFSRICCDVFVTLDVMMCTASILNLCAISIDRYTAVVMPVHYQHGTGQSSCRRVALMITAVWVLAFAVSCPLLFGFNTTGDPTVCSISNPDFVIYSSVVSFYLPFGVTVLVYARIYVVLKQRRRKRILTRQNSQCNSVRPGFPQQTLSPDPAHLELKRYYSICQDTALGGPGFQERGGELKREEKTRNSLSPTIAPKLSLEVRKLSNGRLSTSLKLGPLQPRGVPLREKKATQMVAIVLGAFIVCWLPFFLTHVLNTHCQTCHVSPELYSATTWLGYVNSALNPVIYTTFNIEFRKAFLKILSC
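Agonist-mode cell screen: cells plated at 1500/well and incubated overnight at 37 °C, then exposed to library compounds for 90 min at 37 °C. Detection reagent was added for 30–60 min at room temperature, and luminescence was read.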
KB-V1 MDR tox – kills drug-selected multidrug resistant KB-V1 cells; KB-V1 MDR cells viability, CellTiter-Glo, 72 h; Potency, µM (titrated, usually from 46.1 µM), most hits filed as cytotoxic; 3.4% of 400,000 active; note: nearly all actives have a fitted effect of over 60% in size
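qHTS viability screen in drug-selected KB-V1 MDR cells: 72 h compound treatment at 37 degrees C, ATP luminescence end point.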
MCF10A rereplic – induces DNA re-replication in MCF 10a normal breast cells; MCF 10A DNA re-replication, Hoechst nuclear intensity, 48 h; Potency, µM (titrated, usually from 46.1 µM), usual class: activators; 2.9% of 350,000 active; AID 624296; note: nearly all actives have a fitted effect of over 50% in size
KB-3-1 cytotox – kills parental KB-3-1 adenocarcinoma cells | KB-3-1 viability, CellTiter-Glo ATP luminescence, 72 h | Potency, µM (series often up to 46.1 µM), most hits filed as cytotoxic | 1.4% of 400,000 active; note: nearly all actives have a fitted effect of over 60% in size
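Luminescent ATP read-out (CellTiter-Glo) measures survival of drug-naive KB-3-1 cells after 72 h compound exposure at 37 °C. Titration series was screened from lowest to highest concentration, with DMSO vehicle plates as background controls.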
DRD3 antagonist – D3 dopamine receptor (human) antagonism. P35462. D3R cells, DiscoveRx beta-arrestin luminescence, antagonist mode; active compounds read low. max response, negative = inhibition, %. 2.5% of 360,000 active; in the data active = max response below about -50%; inconclusive = no clear call, values can overlap the other calls
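Cells plated overnight at 1500 cells/well, then exposed to library compounds with dopamine controls for 90 minutes at 37 degrees C. DiscoveRx reagent added for 30–60 minutes at room temperature; luminescence read, quantitative HTS format.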
SW480 rereplic – inducers of DNA re-replication in SW480 colon cancer cells | Potency, µM (doses to about 46.1 µM), usual class: activators | 1.8% of 340,000 active | AID 624297 | SW480 DNA re-replication, Hoechst DNA content imaging, 48 h; note: nearly all actives have a fitted effect of over 55% in size
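SW480 cells exposed to compounds for 48 hr at 37 C, 5% CO2, then Hoechst-stained 40 min. Nuclear DNA content imaged by fluorescence scanning (405 nm excitation, 500-530 nm emission); re-replication scored as increased high-intensity nuclei.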
A number is an active result; i = inactive; ? = inconclusive; nt = no result shown; ! = not confirmed by another sample; [ ] = dose if it differs, or a comment. Most compounds without a hit are left out; they make up all but 8.9% or so of the library. Unless noted, calls come from the whole dose curve; as a rule, active = well fitted curve in the direction sought with a large enough effect; inconclusive = small, poorly fitted or top-dose-only effect, or another doubt; inactive = no such curve, though single readings can be large; an effect the other way counts as inactive or inconclusive.

SMILES	DRD3 agonist	KB-V1 MDR tox	MCF10A rereplic	KB-3-1 cytotox	DRD3 antagonist	SW480 rereplic
CNC(=O)c1c(NC(=O)c2ccc(S(=O)(=O)N3CCCCC3)cc2)sc2c1CCN(C(C)C)C2	i	i	i	i	i	?
CCCn1c(=O)c(C(=O)NCc2ccccn2)c(O)c2ccccc21	i	i	?	i	i	?
COC(=O)c1c(C)[nH]c(C(=O)OCC(=O)c2c(N)n(CC(C)C)c(=O)n(C)c2=O)c1C	i	i	?	?	i	i
O=C(Nc1ccccn1)c1ccc(S(=O)(=O)c2ccc(Cl)cc2)cc1	i	7.3µM	i	?	i	i
O=C(CCl)N=c1sccn1Cc1ccc(Cl)cc1Cl	i	18µM	?	?	i	?
O=C(N/N=C/c1cc(Cl)ccc1O)c1ccncc1	i	?	?	?	i	0.651µM
O=C(NC1CCN(Cc2ccccc2)CC1)c1ccccc1OCc1ccccc1Cl	i	?	i	?	-105	i
CCOc1ccc(N)c(SSc2cc(OCC)ccc2N)c1	i	i	?	i	i	i
O=C(c1nnsc1S(=O)(=O)c1ccc(Cl)cc1)N1CCOCC1	i	i	3.55µM	?	?	?
Cc1ccc(-c2nc3ncccc3o2)cc1NC(=O)COc1ccc(C(C)C)cc1	i	?	nt	i	nt	nt
Cc1ncc([N+](=O)[O-])n1CCOC(=O)NC(NCc1ccccc1Cl)C(Cl)(Cl)Cl (stereo unspecified)	i	7.3µM	i	?	i	?
COc1ccc(OC)c(NC(=O)c2cc3c(n(-c4ccc(Cl)cc4)c2=O)CC(C)(C)CC3=O)c1	i	i	nt	i	nt	nt
NC(=O)C(C(=O)/C=C/c1ccc(Cl)cc1)=C1SCCS1	i	6.5µM	?	?	i	i
CC(C)CN1CCC(=O)N([C@H](COc2ccccc2)c2ccccc2)CC1	i	?	i	i	-69.9	i
Cc1ccc(NC(=S)NNC(=O)c2ccccc2OC(F)F)cc1	i	?	i	i	i	16µM
CCOC(=O)C1(CCOc2ccccc2)CCN(Cc2ccc(O)cc2)CC1	i	i	?	i	?	?
COc1ccc(Cl)cc1NC(=O)CN(C)C(=O)c1ccc(N2CCCCC2)c([N+](=O)[O-])c1	i	?	i	15µM	i	i
CC(=O)c1ccccc1NC(=O)CN1C(=O)CS/C1=C\c1nc(-c2ccc(C)cc2)cs1	i	i	i	i	i	i
COc1ccc(-c2cc(C(=O)OCc3ccccn3)c3ccccc3n2)cc1	i	i	?	i	i	13µM
COc1ccc(NC(=O)c2cc(-c3cc(OC)c(OC)c(OC)c3)nc3ccccc23)cc1OC	i	21µM	i	?	i	i
c1ccc(CNc2c3c(nc4ncnn24)CCCC3)nc1	i	i	?	i	i	i[9.22 µM]
CCOC(=O)c1c(NC(C)=O)c2c3c(sc2n1Cc1nc(-c2cccc(C)c2)oc1C)CCCC3	i	nt	nt	nt	nt	nt
Cc1csc(SCCn2c(N3CCN(c4ccccc4)CC3)nc3c2c(=O)[nH]c(=O)n3C)n1	i	21µM	?	i	i	i
OC(c1ccc(CN2CCCCC2)cc1)c1ncc(-c2ccccc2)[nH]1 (stereo unspecified)	i	i	nt	i	-107	nt
COc1ccc(C(=O)/C=C/C(=O)N(Cc2ccc3c(c2)OCO3)C(C(=O)NC2CCCCC2)c2ccncc2)c(O)c1 (stereo unspecified)	i	2.1µM	?	?	i	?
SMILES	DRD3 agonist	KB-V1 MDR tox	MCF10A rereplic	KB-3-1 cytotox	DRD3 antagonist	SW480 rereplic
COc1cc(NC(=O)OCc2ccccc2)c2ncccc2c1	34.4	i	?	i	i	i
CCc1ccc(NC(=O)N2CCN(Cc3nc4ccc(C)cc4o3)CC2)cc1	i	i	nt	i	nt	nt
CCCn1c(=O)c(C(=O)NNC(=O)c2ccccc2Cl)c(O)c2ccccc21	i	9.2µM	?	?	i	i
COc1cccc(CNc2ccc3[nH]c(=O)[nH]c3c2)c1OCc1ccc(F)cc1	i	i	i	i	-54	i
CCCCCCCCCCOc1cc2c(=O)c(C(=O)OCC)c[nH]c2cc1OCC	i	nt	i	nt	nt	i
COc1ccccc1CNC(=O)c1cc2cc(C)ccc2n1C	i	i	nt	i	nt	nt
O=C(CSc1nc(CCC2CCCC2)nc2ccccc12)NCc1ccc2c(c1)OCO2	i	?	10.3µM	i	i	i
O=C(NC(=S)Nc1ccc(N2CCOCC2)cc1)c1cccc(Cl)c1Cl	i	i	i	i	i	i
O=C(COc1ccc(F)cc1Br)Nc1ccccc1N1CCCC1	i	i	nt	i	i	nt
CCCN1C2CCCC1CC(NC(=S)NCCCOCC)C2 (stereo unspecified)	i	8.2µM	i	i	i	i
CC(=O)Nc1ccc(/C=C2\C=C(C(O)c3ccc(NC(C)=O)cc3)c3ccccc32)cc1 (stereo unspecified)	nt	i	nt	i	nt	nt
CCc1ccc(CN(Cc2ccco2)c2cnc(S(C)(=O)=O)nc2C(=O)Nc2ccccc2Cl)cc1	i	i	nt	i	nt	nt
COc1cccc(N2CCN(C(=S)Nc3ccc(F)cc3)CC2)c1	i	i	i	i	i	i
Cc1ccc2nc(Nc3cccc(C(F)(F)F)c3)c3nnnn3c2c1	i	nt	nt	nt	nt	nt
O=C(CCC(=O)Nc1ccc(Br)cc1)N/N=C/c1ccccc1O	i	?	i	?	i	?
CN(c1ccccc1C(=O)NCc1ccco1)S(C)(=O)=O	i	i	i	i	i	i
CCOC(=O)C1CCN(C(=O)c2sc3nc(-c4ccc(F)cc4)cn3c2C)CC1	i	23µM	i	i	i	i
COC(=O)C1=C(O)C(C(=O)OC)C(c2ccc(C)cc2)C(C#N)(C#N)C1c1ccc(C)cc1 (stereo unspecified)	i	?	?	7.3µM	i	?
CCOC(=O)c1ccc(NC(=O)c2c(NCc3sccc3C)sc3c2CCCCC3)cc1	i	i	nt	i	nt	nt
C=CCn1c(SCC(=O)Nc2sccc2C(N)=O)nc2sc(C)c(C)c2c1=O	41	?	i	i	i	i
Nc1cc(=O)[nH]c(SCCOc2ccccc2)n1	i	5.17µM	i	?	i	i
Cc1cc(N2CCN(C3CCCCC3)CC2)nc2cccc(O)c12	i	i	i	i	-84	i
CCN(C(=O)c1cc2c(=O)[nH]c3ccc(C)cc3c2s1)c1ccc(F)cc1	i	i	16µM	i	i	?
CCOc1cc(CN2CCN(c3cccc(C(F)(F)F)c3)CC2)ccc1OC	i	?	i	i	-89	i
Cc1ccc(NC(=O)C(Cc2ccccc2)N2Cc3ccccc3C2=O)cc1Cl (stereo unspecified)	i	nt	nt	nt	nt	nt
COc1ccc(OCc2cc(C(=O)NC(C)Cc3ccccn3)no2)c(Cl)c1 (stereo unspecified)	i	i	i	i	i	i
O=[N+]([O-])c1ccc(N2CCN(S(=O)(=O)c3ccccc3)CC2)cc1	i	4.61µM	?	?	i	i
COc1cccc(/C=N/NC(=O)C[n+]2ccccc2)c1OC	i	i	?	i	?	i
COc1ccc(N(C)S(=O)(=O)c2cccc(C(=O)NCC(c3cccs3)N(C)C)c2)cc1 (stereo unspecified)	i	i	i	i	-67	i

From PubChem
